# Measurements as given in PubChem BioAssay AID651930 (Southern Research Specialized Biocontainment Screening …, 2012).
# A number with no mark means an inactive call. No rule for the calls is given here.
# Test: Vero 76 cell cytotoxicity, dose response, cytotoxicity control for VEEV inhibitor project, set 9 (AID 651930)
# Settings: Vero 76 cytotoxicity; series mostly up to 25 µM; viability: at the top concentration
row,SMILES,viability
1,CCN1CCN(Cc2nc3c([N+](=O)[O-])cccc3c(=O)n2-c2ccccc2)CC1,84.3%
2,CCN1CCN(Cc2nc3ccc([N+](=O)[O-])cc3c(=O)n2C)CC1,85.9%
3,CN(C)c1cccc(-n2c(CN3CCNCC3)nc3ccc([N+](=O)[O-])cc3c2=O)c1,99.6%
4,CCN1CCN(C(c2nc3ncc([N+](=O)[O-])cc3c(=O)n2-c2ccccc2)C(c2nc3ncc([N+](=O)[O-])cc3c(=O)n2-c2ccccc2)N2CCN(CC)CC2)CC1 (stereo unspecified),95.6%
5,CN1CCN(C)C(=Nc2ccc(C#N)cc2C(=O)Nc2cccc(F)c2)C1,84.5% [at 50 µM]
6,CCN1CCN(Cc2nc3ncccc3c(=O)n2-c2ccccc2)CC1,94.2%
7,CN1CCN(C)C(=Nc2cc(Cl)c(C#N)cc2C(=O)Nc2ccccc2)C1,84.8% [at 50 µM]
8,CCN1CCN(Cc2nc3ccc(C(=O)O)cc3c(=O)n2-c2ccccc2)CC1,87.7%
9,O=c1nc(Nc2ccc(F)cc2)sc2ncccc12,96.5%
10,COc1ccc(Nc2nc(=O)c3cccnc3s2)cc1,91.2% [at 50 µM]
11,O=c1c2cc([N+](=O)[O-])ccc2nc(CN2CCNCC2)n1-c1ccccc1,96.2%
12,CCN1CCN(Cc2nc3ccc([N+](=O)[O-])cc3c(=O)n2-c2ccccc2)CC1,96.5%
13,CNCCN(C)Cc1nc2ccc(C#N)cc2c(=O)n1-c1ccccc1F,90.3% [at 50 µM]
14,O=c1c2cc([N+](=O)[O-])ccc2nc(C2CCNCC2)n1-c1ccccc1,82.6%
15,O=c1nc(Nc2ccc(OCc3ccccc3)cc2)sc2ncc([N+](=O)[O-])cc12,96.3%
16,CCN(CC)c1nc(=O)c2cccnc2s1,102% [at 50 µM]
17,CCN1CCN(Cc2nc3ccc(C#N)cc3c(=O)n2-c2ccccc2)CC1,87.5%
18,O=c1c2cc([N+](=O)[O-])ccc2nc(CN2CCNCC2)n1-c1ccccc1F,102%
19,CNCCCN(C)Cc1nc2ccc([N+](=O)[O-])cc2c(=O)n1-c1ccccc1,102% [at 50 µM]
20,CCN1CCN(Cc2nc3ccc(S(=O)(=O)O)cc3c(=O)n2-c2ccccc2)CC1,97.8%
21,O=c1nc(Nc2ccc(CCc3ccccc3)cc2)sc2ncccc12,83.9% [at 50 µM]
